Consider 16 compounds from PubChem BioAssay.

Active and inactive are the calls of the source.

Assay [1] is described as follows: binders of probe aFSTL3 on microarray, primary screen, stem cell growth factor project, biochemical, small-molecule microarray, fluorescence 635/667 (AID 1064).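 Note: measures binding of the biotinylated anti-FSTL3 antibody to printed compounds.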 The following applies: higher = more signal.
Assay [2] in a line: binders from COS7 lysate, DM2A8 probe, primary screen, torsin A project, cell lysate, small-molecule microarray, fluorescence 635/667 (AID 1065). The note with it: higher = more signal, COS7 lysate expressing mutant human TOR1A.
The nature of assay [3]: binders of probe aFGF2 on microarray, primary screen, stem cell growth factor project, biochemical, small-molecule microarray, fluorescence 635/667 (AID 1067).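 Note: measures binding of biotinylated aFGF2 protein to printed compounds on slides; z-score merges feature fluorescence and signal-to-noise across triplicate slides.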 The following applies: higher = more signal.
Assay [4] in a line: binders of probe aFGF10 on microarray, primary screen, stem cell growth factor project, biochemical, small-molecule microarray, fluorescence 635/667 (AID 1071).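 Note: score merges 667 nm spot intensity and signal to noise from triplicate slides.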 The following applies: higher = more signal.
The target in assay [5] is Neurogenic locus notch homolog protein 2 (Homo sapiens) (UniProt Q04721). Description: Notch2 binders on small-molecule microarrays, primary screen, biochemical, small-molecule microarray, 635 nm fluorescence, stem cell growth factors (AID 1073). The note with it: Notch2 binding, higher = more signal.
In assay [6] the target is Pro-neuregulin-1, membrane-bound isoform (Homo sapiens) (UniProt Q02297). Briefly: NRG1 binders on small-molecule microarrays, primary screen, psychiatric disease protein project, biochemical, small-molecule microarray, fluorescence 635/667 (AID 1075).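 Note: score combines 667 nm spot fluorescence with signal to noise.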 The note with it: NRG1 binding, 635 nm fluorescence, higher = more signal.
For assay [7], the system named is Neuregulin-1 EGF-like domain. Briefly: binders of neuregulin-1 EGF-like domain, primary screen, biochemical, small-molecule microarray, 635 nm fluorescence (AID 1081).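 Note: binding of the protein to compounds printed on small-molecule microarray slides.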 The following applies: small-molecule microarray binding, higher = more signal.
Assay [8] can be described thus: FRG1 promoter luciferase signal modulators, primary screen, FRG1 inhibition for FSHD, cell-based, C2C12 myotubes, firefly/Renilla luciferase, luminescence (AID 1084). The following applies: higher = more signal, called active from +8 up or from −8 down.
Assay [9] is described as follows: binders of probe aFST on microarray, primary screen, stem cell growth factor project, biochemical, small-molecule microarray, fluorescence 635/667 (AID 1086).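 Note: score merges 667 nm fluorescence with signal-to-noise of each printed compound spot.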 The following applies: higher = more signal.
Assay [10] in a line: binders of probe aHhip on microarray, primary screen, stem cell growth factor project, biochemical, small-molecule microarray, fluorescence 635/667 (AID 1087).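 Note: score merges spot fluorescence at 667nm with spot signal to noise ratio.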 The note with it: higher = more signal.

Sequence of Neurogenic locus notch homolog protein 2 (Homo sapiens) (Q04721 whole entry, looked up, canonical isoform): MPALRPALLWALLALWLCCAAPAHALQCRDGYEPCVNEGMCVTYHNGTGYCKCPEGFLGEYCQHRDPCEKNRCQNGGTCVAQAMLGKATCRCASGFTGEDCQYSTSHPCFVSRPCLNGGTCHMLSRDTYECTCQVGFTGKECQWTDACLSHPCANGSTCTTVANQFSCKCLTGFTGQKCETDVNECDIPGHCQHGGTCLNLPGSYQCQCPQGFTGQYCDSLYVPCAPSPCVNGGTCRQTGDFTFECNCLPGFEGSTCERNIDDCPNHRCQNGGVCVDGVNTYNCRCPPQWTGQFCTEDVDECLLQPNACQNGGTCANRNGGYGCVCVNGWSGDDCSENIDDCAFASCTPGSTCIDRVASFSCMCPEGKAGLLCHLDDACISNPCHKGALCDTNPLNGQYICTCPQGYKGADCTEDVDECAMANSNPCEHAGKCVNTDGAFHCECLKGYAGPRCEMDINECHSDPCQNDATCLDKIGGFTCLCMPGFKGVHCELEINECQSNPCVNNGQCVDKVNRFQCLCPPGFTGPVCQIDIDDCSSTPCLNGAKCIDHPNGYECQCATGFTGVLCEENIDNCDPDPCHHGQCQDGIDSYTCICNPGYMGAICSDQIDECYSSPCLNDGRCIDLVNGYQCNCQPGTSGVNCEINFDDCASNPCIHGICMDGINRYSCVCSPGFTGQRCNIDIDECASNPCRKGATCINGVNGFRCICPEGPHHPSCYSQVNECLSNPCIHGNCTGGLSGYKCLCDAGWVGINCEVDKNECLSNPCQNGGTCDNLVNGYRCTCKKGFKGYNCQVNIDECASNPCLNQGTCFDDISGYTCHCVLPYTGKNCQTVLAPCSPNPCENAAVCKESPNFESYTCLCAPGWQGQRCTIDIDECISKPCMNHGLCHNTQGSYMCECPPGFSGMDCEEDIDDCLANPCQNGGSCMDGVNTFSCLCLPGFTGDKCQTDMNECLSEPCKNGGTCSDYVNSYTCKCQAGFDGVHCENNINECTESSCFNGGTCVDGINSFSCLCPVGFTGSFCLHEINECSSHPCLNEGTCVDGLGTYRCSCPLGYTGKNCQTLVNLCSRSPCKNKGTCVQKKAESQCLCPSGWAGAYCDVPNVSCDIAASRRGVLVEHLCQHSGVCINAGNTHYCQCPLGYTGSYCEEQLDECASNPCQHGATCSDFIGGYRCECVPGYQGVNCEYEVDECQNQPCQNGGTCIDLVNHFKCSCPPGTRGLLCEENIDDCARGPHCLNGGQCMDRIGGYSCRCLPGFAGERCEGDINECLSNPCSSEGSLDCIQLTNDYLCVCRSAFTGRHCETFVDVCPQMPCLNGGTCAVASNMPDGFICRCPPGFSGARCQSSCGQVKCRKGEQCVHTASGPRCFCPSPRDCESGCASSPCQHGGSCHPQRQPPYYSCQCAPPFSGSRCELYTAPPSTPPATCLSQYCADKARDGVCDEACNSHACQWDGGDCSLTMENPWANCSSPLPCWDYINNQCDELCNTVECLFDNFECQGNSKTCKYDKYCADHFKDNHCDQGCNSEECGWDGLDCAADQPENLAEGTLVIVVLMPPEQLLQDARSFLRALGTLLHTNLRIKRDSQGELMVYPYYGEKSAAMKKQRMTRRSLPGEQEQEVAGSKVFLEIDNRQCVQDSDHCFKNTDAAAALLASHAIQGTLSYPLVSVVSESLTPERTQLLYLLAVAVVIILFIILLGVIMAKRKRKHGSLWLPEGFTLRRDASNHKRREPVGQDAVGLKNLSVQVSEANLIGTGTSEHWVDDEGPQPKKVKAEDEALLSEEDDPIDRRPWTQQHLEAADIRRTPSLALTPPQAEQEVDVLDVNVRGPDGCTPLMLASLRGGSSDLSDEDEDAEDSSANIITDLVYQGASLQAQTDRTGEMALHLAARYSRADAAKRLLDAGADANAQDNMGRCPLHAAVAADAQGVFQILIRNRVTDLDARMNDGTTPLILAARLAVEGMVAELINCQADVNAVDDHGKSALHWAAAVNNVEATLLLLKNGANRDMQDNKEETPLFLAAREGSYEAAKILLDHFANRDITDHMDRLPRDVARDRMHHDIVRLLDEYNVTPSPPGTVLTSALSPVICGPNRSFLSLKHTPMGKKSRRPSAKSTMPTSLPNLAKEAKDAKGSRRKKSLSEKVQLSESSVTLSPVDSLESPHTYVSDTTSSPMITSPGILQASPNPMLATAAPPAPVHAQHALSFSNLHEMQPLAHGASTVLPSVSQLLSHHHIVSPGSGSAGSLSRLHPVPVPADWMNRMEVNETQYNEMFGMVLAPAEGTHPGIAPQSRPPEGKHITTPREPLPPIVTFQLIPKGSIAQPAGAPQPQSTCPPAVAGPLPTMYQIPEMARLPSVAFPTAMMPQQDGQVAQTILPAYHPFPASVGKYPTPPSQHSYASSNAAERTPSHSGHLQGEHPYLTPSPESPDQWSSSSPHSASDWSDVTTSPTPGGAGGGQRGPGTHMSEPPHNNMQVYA
Sequence of Pro-neuregulin-1, membrane-bound isoform (Homo sapiens) (Q02297 whole entry, looked up, the tested form may be a part, canonical isoform): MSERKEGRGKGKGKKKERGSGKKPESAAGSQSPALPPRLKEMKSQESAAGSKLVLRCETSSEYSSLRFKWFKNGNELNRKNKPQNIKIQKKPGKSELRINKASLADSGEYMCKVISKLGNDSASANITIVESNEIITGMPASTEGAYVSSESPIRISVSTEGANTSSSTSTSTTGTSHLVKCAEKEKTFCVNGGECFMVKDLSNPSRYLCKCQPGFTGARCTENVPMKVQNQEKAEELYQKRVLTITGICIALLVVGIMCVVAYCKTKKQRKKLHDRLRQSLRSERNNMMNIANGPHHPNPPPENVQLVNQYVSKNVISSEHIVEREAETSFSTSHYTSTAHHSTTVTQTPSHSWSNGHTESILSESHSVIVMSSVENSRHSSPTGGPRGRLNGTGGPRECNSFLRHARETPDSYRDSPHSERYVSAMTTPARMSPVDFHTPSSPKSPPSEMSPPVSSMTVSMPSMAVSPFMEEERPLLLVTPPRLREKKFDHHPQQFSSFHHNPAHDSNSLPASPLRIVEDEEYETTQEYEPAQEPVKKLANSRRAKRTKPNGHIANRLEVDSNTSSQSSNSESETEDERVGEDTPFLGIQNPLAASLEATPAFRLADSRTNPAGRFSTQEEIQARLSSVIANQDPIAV

On to `COCCOC(=O)N1C(=O)[C@@]2(c3cc(C#CCNC(N)=O)ccc31)[C@H](c1ccccc1OCCO)N1[C@H](c3ccccc3)[C@H](c3ccccc3)OC(=O)[C@H]1[C@@H]2C(=O)NC[C@H](O)c1ccccc1`, for which the composite z-score is -0.342 in assay [1]; 1.27 in [2]; -0.0083 in assay [3]; 0.658 in assay [4]; 0.472 in assay [5]; 1.54 in assay [6]. Also, the composite z-score in assay [7] is 1.21; in assay [9] it was 0.512; in [10], -0.0672. For the same compound, the z-score in [8] is -0.163 (inactive).
Take `C[C@@H]1NC(=O)CC=C[C@@H](C)[C@@H]2C=C[C@H](O)[C@@H](COC(=O)[C@H](C)NC(=O)CC=C[C@@H](C)[C@@H]3C=C[C@H](O)[C@@H](COC1=O)O3)O2`: the composite z-score in assay [1] was -0.703; in assay [2], 0.0339; in assay [3], -0.0511; in assay [4], 0.216; in assay [5], 0.0211; in [6], -0.428. In addition, the composite z-score in [7] was -0.247; in [9], 0.229; in assay [10] it was -0.0994. Besides, in [8], the z-score is 0.587 (inactive).
Turning to `C=CCN1C(=O)[C@@]2(O[C@@H](CCn3cc([C@H](O)c4ccccc4)nn3)[C@H]([Si](C)(C)c3ccc(OC)cc3)[C@H]2C)c2cc(N3CCOC3=O)ccc21`, the composite z-score in assay [1] is 0.228; in assay [2], 0.39; in [3] it was -0.104; in assay [4] it was 0.105; in [5] it was -0.261; in assay [6] it was -0.344. Besides, the values for the composite z-score in assay [7], in assay [9] and in assay [10] were 1.1, -0.0319 and -0.0645, respectively. Further, in assay [8], the z-score was -2 (inactive).
Consider `CO[C@H]1O[C@H](CO)[C@@H](OC(=O)Nc2ccccc2)[C@H](OC(=O)Nc2ccc3c(c2)OCO3)[C@@H]1OC(=O)Nc1ccc2c(c1)OCO2`, for which the composite z-score in [1] is 0.304; in assay [2], 1.66; in [3] it was -0.0784; in assay [4], 0.158; in assay [5], 0.288; in assay [6], 1.77. In addition, the composite z-score in assay [7] is 1.29; in assay [9] it was 0.474; in [10], -0.191. Further, the z-score in assay [8] is 2.25 (inactive).
Consider `CC/C=C/C(=O)N(C[C@@H]1CCCO1)[C@@H]1CC(C(=O)NCCO)=C[C@H](Oc2c(I)cc(CO)cc2OC)[C@H]1O`, for which the composite z-score is -0.329 in assay [1]; 0.51 in assay [2]; -0.22 in [3]; 0.629 in assay [4]; 0.347 in [5]; 0.06 in assay [6]. Besides, the composite z-score in assay [7] was 0.366; in assay [9], -0.176; in assay [10] it was -0.0994. Also, the z-score in assay [8] is -1.24 (inactive).
With `CCCCCCc1nc(C2CC2)c(C)c2c1[Si](C(C)C)(C(C)C)OC2`, the composite z-score in assay [1] was 0.411; in assay [2], 0.159; in [3], -0.167; in [4], -0.588; in [5], -0.923; in assay [6], -0.322. Further, the composite z-score in assay [7] was -0.629; in [9], -0.266; in assay [10], -0.0672. In addition, the z-score in assay [8] is -0.139 (inactive).
As to `CN1C(=O)C2C=CC(C(O)c3ccc(N(C)C)cc3)N(Nc3ccc([N+](=O)[O-])cc3[N+](=O)[O-])C2C1=O` (stereo not given), the composite z-score in assay [1] came out at 1.56; in [2] it was 0.989; in assay [3], 0.126; in assay [4], 0.739; in [5] it was 1.6; in assay [6] it was 1.25. In addition, the composite z-score in assay [7] is 1.31; in assay [9] it was 1.29; in assay [10] it was -0.0296. Besides, the z-score in assay [8] was 2 (inactive).
For `C=C[C@H](OC)[C@@H](OC(=O)Nc1ccc(SC)cc1)c1ccc(OC)c(O)c1`, the composite z-score in assay [1] was 0.687; in [2] it was -0.368; in assay [3], -0.141; in [4], -0.748; in assay [5], -0.708; in assay [6], -0.231. The composite z-score in assay [7] was 0.164; in assay [9] it was -0.595; in assay [10] it was -0.0994. Moreover, in assay [8], the z-score is 1.2 (inactive).
Take `O=C1O[C@H](c2ccccc2)[C@H](c2ccccc2)N2[C@H]1[C@@H](C(=O)NC[C@H](O)c1ccccc1)[C@]1(C(=O)Nc3ccc(C#CC4(O)CCCCCC4)cc31)[C@H]2c1ccc(OCCO)cc1`: the composite z-score in [1] worked out at 0.247; in [2], 0.634; in [3] it was 0.0589; in assay [4], 0.577; in assay [5], 1.19; in [6] it was 1.02. Moreover, the figures for the composite z-score in assay [7], in assay [9] and in assay [10] were 1.24, 0.388 and 0.0024, respectively. The z-score in assay [8] was 1.04 (inactive).
Consider `Cc1ccc(S[C@]2(C(=O)NCCN3CCOCC3)CC(=O)N(C3Cc4ccccc4C3)[C@@H]2c2ccc(CO)cc2I)cc1`, for which the composite z-score in assay [1] is 1.1; in assay [2] it was 0.677; in [3] it was -0.19; in assay [4], -0.761; in assay [5], -1.11; in assay [6], 1.69. The composite z-score is 0.544 in assay [7], 0.336 in assay [9] and -0.0994 in assay [10]. For the same compound, in [8], the z-score is -0.974 (inactive).
On to `C=CC[C@]1(C(=O)O)N=C(c2ccc(OCCCO)cc2)O[C@H]1c1ccccc1`, for which the composite z-score in assay [1] was 1.03; in assay [2], -0.269; in assay [3], -0.0985; in assay [4], -0.2; in assay [5], -0.0704; in assay [6], 1.87. The composite z-score in assay [7] was 1.12; in assay [9] it was 0.0226; in [10], -0.169. For the same compound, the z-score in assay [8] is 0.197 (inactive).
In the case of `CN(C)CCCC[C@@H]1NC(=O)[C@@H]2C[C@H](C(=O)NCCCCCNC(=O)CS)[C@H](c3ccc(O)cc3)N2C1=O`, the composite z-score came to 0.174 in assay [1]; 0.522 in assay [2]; 0.0918 in assay [3]; 0.429 in assay [4]; 0.728 in [5]; 0.264 in [6]. For the same compound, the composite z-score in [7] is 1.22; in assay [9], -0.0694; in assay [10], 0.382. Besides, the z-score in [8] was 0.47 (inactive).
Regarding `CC1CC/C=C\[C@H]2OC34C=CCN(Cn5nnc6ccccc65)C(=O)[C@H]3N(C(C)CO)C(=O)[C@@H]4C2C(=O)O1` (stereo not given in full), the composite z-score in assay [1] is -0.0303; in assay [2] it was -1.38; in assay [3], -0.171; in assay [4], -0.282; in [5], -0.64; in [6], 1.86. Also, the composite z-score is 0.3 in [7], -0.134 in [9] and 0.0373 in [10]. Besides, the z-score in assay [8] was -0.389 (inactive).
On to `C=CC[C@]1(C(=O)O)N=C(c2ccc(OCCCO)cc2)O[C@H]1c1ccccc1N=[N+]=[N-]`, for which the composite z-score in assay [1] is 1.17; in assay [2], -0.258; in assay [3], -0.101; in assay [4], 0.427; in assay [5], -0.16; in assay [6] it was 0.215. Further, the composite z-score in assay [7] is 0.686; in assay [9], 0.489; in assay [10] it was -0.403. Also, the z-score in assay [8] is 4.6 (inactive).
In the case of `COc1cc2c(cc1OC)CN(C(=O)[C@H]1[C@@H]3C(=O)O[C@@H](c4ccccc4)[C@@H](c4ccccc4)N3[C@@H](c3ccc(O)cc3)[C@]13C(=O)Nc1ccc(C#CC4(O)CCCCCC4)cc13)CC2`, the composite z-score in [1] came to 1.75; in assay [2] it was 0.457; in assay [3] it was 0.567; in [4] it was 1.12; in assay [5], 0.685; in assay [6], 2.26. Moreover, the results for the composite z-score in assay [7], in [9] and in [10] were 1.33, 2.53 and 2.29, respectively. The z-score in assay [8] was -0.21 (inactive).
For `C[C@@H]1CC[C@H]2C(=O)N3[C@@H](CC[C@@H](C)[C@@H]3c3cccc(N4CCOCC4)c3)C(=O)N2[C@H]1c1cccc(Br)c1`, the composite z-score is -0.0356 in [1]; 0.237 in [2]; -0.108 in assay [3]; 0.528 in assay [4]; 0.263 in assay [5]; 0.942 in [6]. In addition, the composite z-score stood at 0.987 in assay [7], 0.166 in [9] and 0.0373 in [10]. Also, the z-score in assay [8] was -0.649 (inactive).
